Measurements as given in PubChem BioAssay (NCATS).
Inconclusive results are not listed. The source made the active and inactive calls. Calls follow the shape of the dose curve; as a rule, active = well fitted inhibition curve with a large enough effect; inconclusive = small, poorly fitted or top-dose-only effect; inactive = flat fitted curve, though single readings scatter.

What follows are compounds tested against Calcium and integrin-binding protein 1 (Homo sapiens) (UniProt Q99828) (assay: Primary qHTS for Identification of Calcium Integrin Binding Protein 1 (CIB1) Competitor (AID 1508620; also: top concentration of the series differs between compounds)). Conditions: CIB1-GST / FITC-alphaIIb peptide fluorescence polarization; series mostly up to 114 µM; activity change, negative = inhibition: at the top concentration.
Outline: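 Fluorescence polarization competition: GST-tagged CIB1 (1 uM final) preincubated with compound 15 min at room temperature, then FITC-labelled alphaIIb peptide (100 nM final) added. After 15 min at room temperature, polarization read at Ex 480/Em 540.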
% is scaled to controls: 0 for no effect and ±100 for the full control effect.

Sequence of Calcium and integrin-binding protein 1 (Homo sapiens) (Q99828 whole entry, looked up): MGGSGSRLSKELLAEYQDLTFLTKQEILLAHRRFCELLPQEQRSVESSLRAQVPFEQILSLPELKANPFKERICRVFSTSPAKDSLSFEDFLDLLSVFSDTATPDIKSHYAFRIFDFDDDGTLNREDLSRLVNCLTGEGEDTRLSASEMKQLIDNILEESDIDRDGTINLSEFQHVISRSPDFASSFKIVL

SMILES	activity change, negative = inhibition	Potency
CC(C)(C)OC(=O)Cc1nnc(C(C(=O)OCc2ccccc2)c2ccccc2)o1 (stereo not given)	-3.06% (inactive)	–
CC(C)Cc1ccc(-c2ccc(=O)n(CC(=O)NCCc3ccccc3)n2)cc1	-0.389% (inactive)	–
CCCCN(C)C(=O)Cn1nc(-c2ccc(C(F)(F)F)cc2)ccc1=O	-5.11% (inactive)	–
CC(=O)N1CCN(C(=O)COC(=O)c2ccc([S+](C)(=O)[O-])c([N+](=O)[O-])c2)CC1	-7.43% (inactive)	–
Cc1ccccc1-c1ccc(NC(=O)c2cccs2)cn1	-1.11% (inactive)	–
COc1ccc(CC(=O)Nc2nc(-c3ccc4c(c3)CCN4C(=O)c3ccccc3C)c(C)s2)cc1	2.98% (inactive)	–
Cc1cccc(CNc2ncnc3ccc(-c4ccc5c(ccn5C)c4)cc23)c1	6.86% (inactive)	–
Cc1ccc(-n2c(=O)ccc(=O)n2CC(=O)NCCc2ccccc2)cc1	5.84% (inactive)	–
Cc1cc2c(s1)c1cnn(Cc3ccc(F)cc3F)c(=O)c1n2C	2.47% (inactive)	–
Cc1ccc(OCCn2c(CCNC(=O)c3ccc[nH]3)nc3ccccc32)cc1	8.36% (inactive)	–
Cc1ccc(C)n1-c1cccc(-c2nn[nH]n2)c1	29.6% (inactive)	–
CN(C)CC(=O)NC1CCCc2c1cnn2-c1ccc(F)cc1F (stereo not given)	0.923% (inactive)	–
Cc1cnc(-c2ccccc2C(C)C)nc1NCc1ccc(-c2ccnc(C(F)(F)F)c2)cc1	3.21% (inactive)	–
CNC(=O)C1=C(C)NC(Nc2nc3ccccc3o2)=NC1c1[nH]ncc1Cl (stereo not given)	-13.9% (inactive)	–
CCc1ccc(NC(=O)C(=O)NNC(=O)Cc2ccc(Cl)c(Cl)c2)cc1	-5.49% (inactive)	–
CC(Nc1ncnc2ccc(-c3ccc4c(c3)OCO4)cc12)c1ccco1 (stereo not given)	-0.794% (inactive)	–
CN(C(=O)Nc1ccc2ccccc2c1)c1nnc(-c2ccncc2)s1	3.63% (inactive)	–
Cc1ccc2nc3sc(C(=O)Nc4ccc(F)cc4)cc3cc2c1	6.16% (inactive)	–
COc1cccc(-c2nc(SC)nc3sc(C(=O)NC(C)(C)C)c(N)c23)c1	-3.91% (inactive)	–
CCNc1ncnc2ccc(-c3ccc4c(c3)OCO4)cc12	-4.66% (inactive)	–

SMILES	activity change, negative = inhibition	Potency
Cc1cc2c(s1)c(C#N)c(C(=O)NCc1ccccc1F)n2C	-1.97% (inactive)	–
Cc1cccc(-n2cnc3cc(C(=O)N4CCC(C#N)CC4)ccc32)c1	-0.663% (inactive)	–
COc1ccc(-c2ccc3ncnc(NCc4nc(C)cs4)c3c2)cc1OC	-8.26% (inactive)	–
O=S1(=O)N=C(Oc2ccc3ccccc3c2)c2ccccc21	-11.1% (inactive)	–
O=S(=O)(c1ccccc1)N1CCN(c2nccc(-c3cccs3)n2)CC1	1.8% (inactive)	–
O=C1CCCC2=C1C(c1[nH]ncc1Cl)N=C(Nc1nc3cc(F)ccc3o1)N2 (stereo not given)	-2.71% (inactive)	–
O=C1CCCC2=C1C(c1[nH]ncc1Cl)NC(=NCCc1cccnc1)N2 (stereo not given)	-0.64% (inactive)	–
COc1ccc(C2Nc3ccccc3C(=O)N2Cc2ccccc2)cc1COc1c(C)cc(NC(C)=O)cc1C (stereo not given)	-0.44% (inactive)	–
Cc1cc2c(s1)c1cnn(Cc3c(Cl)ccc(C)c3F)c(=O)c1n2C	-13.7% (inactive)	–
O=C1N/C(=C\c2ccco2)C(=O)N1Cc1ccccc1	-0.738% (inactive)	–
Cc1ccsc1CNc1ncnc2ccc(-c3c(C)noc3C)cc12	0.78% (inactive)	–
CC1=C(C(=O)Nc2ccccc2)C(c2ccccc2Br)N=C(Nc2nc3ccccc3o2)N1 (stereo not given)	-0.072% (inactive)	–
Nc1nc(NCc2ccc(-c3cccnc3)cc2)c2ccccc2n1	7.84% (inactive)	–
Cc1ccc(-c2ccc(=O)n(CC(=O)NCCc3ncc[nH]3)n2)cc1	0.341% (inactive)	–
COc1cccc(C2=Nn3c(nnc3-c3ccccc3O)SC2)c1	3.5% (inactive)	–
O=C(O)c1cccnc1SC1=NS(=O)(=O)c2ccccc21	-2.75% (inactive)	–
Cc1cc(NC(=O)Nc2nnc(C3CCCCC3)s2)ccc1F	1.06% (inactive)	–
Cn1c2ccsc2c2ncn(Cc3ccccc3F)c(=O)c21	1.06% (inactive)	–
Fc1cc(Nc2nc(-c3ccncc3)nc3ccccc23)ccc1OCC(F)(F)F	2.76% (inactive)	–
CCC1CCC2(C1)N=C(Nc1nc3ccccc3o1)NC1=C2C(=O)CCC1 (stereo not given)	–	inactive
